Source: PubChem
This is a sample that favours compounds with a hit; in the whole collection about 9.5% have one here.
Pf growth 48h: inhibits P. falciparum growth in the first generation, 48 h | P. falciparum luciferase growth in erythrocytes, 48 h | Potency, µM (series often up to 28.7 µM), without a hit: at the highest dose activity change, negative = inhibition, usual class: inhibitors | 310,000 compounds, 5.9% hits; also: potency is read from the fitted curve at half-maximal effect; % is scaled to controls: 0 for no effect and ±100 for the full control effect
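Parasite viability was followed by luminescence of a genomically integrated firefly luciferase. Cultures held 0.1% parasitemia at 2% hematocrit (final), incubated under 5% CO2 at 37 C.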
RE007 growth inh: less growth of the S. pombe RE007 Vpr strain. Potency, µM (highest dose often 92.2 µM), without a hit: at the top dose activity change, negative = less growth, usual class: inhibitors. AID 651644. S. pombe RE007 Vpr strain, BacTiter-Glo ATP luminescence, 24 h. 360,000 compounds, 0.21% hits; active = well fitted falling curve with a large enough effect; inconclusive = small, poorly fitted or top-dose-only effect; inactive = no such curve, though single readings can be large or run the other way; also: potency is read from the fitted curve at half-maximal effect; % is scaled to controls: 0 for no effect and ±100 for the full control effect; nearly all actives have a fitted effect of over 50% in size
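Fission yeast RE007 carrying one integrated HIV-1 vpr copy, seeded at OD 0.01 in PMG+AL medium with 23 nL pinned compound. Grown 24 h at 30 degrees; viability read by BacTiter-Glo luminescence after 5 min.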
SARS PLpro yeast-1: blocks SARS-CoV papain-like protease in a yeast assay; S. cerevisiae expressing SARS-CoV PLpro, growth rescue; Potency, µM (highest dose often 32.9 µM), for the others: at the highest dose activity, positive = growth rescue, usual class: activators; 330,000 compounds, 0.19% hits; AID 485353; calls by dose curve; also: potency is read from the fitted curve at half-maximal effect; 0% is about no effect; nearly all actives have a fitted effect of over 55% in size
Pf growth 96h: P. falciparum growth inhibition at 96 hour, primary screen for plastid delayed-death inhibitors | 320,000 compounds, 6.9% hits | Potency, µM (doses to about 28.7 µM), for inactives: at the top dose activity change, negative = inhibition, most hits filed as inhibitors | P. falciparum luciferase reporter growth, 96 h | AID 504834; also: potency is read from the fitted curve at half-maximal effect; % is scaled to controls: 0 for no effect and ±100 for the full control effect
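Compounds incubated with erythrocytes infected by luciferase-expressing P. falciparum (2% hematocrit, 0.05% parasitemia final) for 96 hours, 37 C in 5% CO2. Growth inhibition scored as decreased luciferase luminescence.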
NS1 function inh: influenza NS1 inhibition. 270,000 compounds, 0.4% hits. Potency, µM (series often up to 46.1 µM), inactives show at the top dose activity, positive = more growth; calls by dose curve; also: potency is read from the fitted curve at half-maximal effect; actives are rising curves; nearly all actives have a fitted effect of over 50% in size
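OD600 was taken as the measure of yeast growth restored by compound in an NS1-expressing S. cerevisiae strain. Cells had been washed out of glucose medium and diluted 1:100 into galactose -URA medium, pH 6.0.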
SARS PLpro yeast-2: Validates SARS-CoV PLpro inhibitor hits in yeast | shares compounds with SARS PLpro yeast-1 | calls only | 1,000 compounds, 19% hits | AID 652038 | yeast expressing SARS-CoV PLpro, growth phenotype rescue; call rule not given here
Active calls of the source: *; i = inactive; ? = inconclusive; nt = no result shown; + = active, no number; [ ] = dose if it differs, or a comment. Unless noted, calls follow the shape of the dose curve; as a rule, active = well fitted inhibition curve with a large enough effect; inconclusive = small, poorly fitted or top-dose-only effect, or another doubt; inactive = no such curve, though single readings can be large or run the other way.

SMILES | Pf growth 48h | RE007 growth inh | SARS PLpro yeast-1 | Pf growth 96h | NS1 function inh | SARS PLpro yeast-2
Cc1nn(C)c(C)c1/C=C1/CC2C3CC=C4CC(O)CCC4(C)C3CCC2(C)C1=O (stereo not drawn) | ? | 22.7% | 12.6µM* | ? | -15.5% | i
CCOC(=O)Cc1csc(SCC(=O)NC2CCCC2)n1 | -0.2% | -1.0% | 5.3% | 64.0% | nt | nt
COc1cc(C(=O)Nc2nnc(SCC(=O)NCC3CCCO3)s2)cc(OC)c1OC (stereo not drawn) | -11.3% | -4.7% | 4.47µM* | ? | 8.5% | i
Cc1sc(NC(=O)c2ccccc2)c(C(=O)NC(C)C)c1C | nt | -3.0% | ? | -28.1% | -2.3% | i
COC(=O)c1ccccc1S(=O)(=O)NNC(=O)c1nn(C)c(=O)c2ccccc12 | nt | 5.8% | -15.7% | nt | nt | nt
COc1ccccc1CNc1nc2ccccc2n1CCN1CCCCC1 | ? | -9.4% | 4.4% | ? | -2.4% | nt
O=c1ccnc(SCCc2ccc([N+](=O)[O-])cc2)[nH]1 | nt | -25.2% | nt | nt | nt | nt
CCOc1ccc(N(CC(=O)NC2CCCC(C)C2C)S(=O)(=O)c2c(C)noc2C)cc1 (stereo not drawn) | -0.5% | -1.2% | -7.7% | ? | -1.6% | nt
CN1C(=O)C(C)(C)N(C(=O)c2cccc([N+](=O)[O-])c2)c2ccccc21 | 110.0% | -5.0% | 3.9% | ? | -3.1% | nt
CCN1CCN(c2ccc(S(=O)(=O)N3CCCCC3)cc2NC(=O)c2ccc(OC(F)F)cc2)CC1 | ? | -3.3% | 3.5% | ? | nt | nt
O=C(CSc1nnc(-c2cccnc2)n1Cc1ccco1)NCc1ccc2c(c1)OCO2 | 3.5% | -1.6% | -0.4% | ? | -3.2% | nt
Cc1nnc(SCc2nc3sc4c(c3c(=O)[nH]2)CCCC4)[nH]c1=O | 31.9% | 2.6% | -0.9% | 5.5% | 4.7% | nt
O=C(NNC1=C(C(=O)C(F)(F)F)CCC1)c1cccc(O)c1 | 127.7% | 26.6% | 14.1µM* | 45.1% | 7.1% | i
Cc1ccc(S(=O)(=O)N2CC=C(c3ccc(F)cc3)CC2)cc1 | -11.3% | 33.2% | -27.1% | 0.0% | -11.6% | nt
O=C(Nc1ccccc1Cl)c1cccc(NS(=O)(=O)c2ccccc2)c1 | 15.1% | nt | -11.3% | nt | -4.0% | nt
COc1ccc(CCNCC(O)Cn2c3ccccc3c3ccccc32)cc1OC (stereo not drawn) | ? | -8.8% | -2.5% | ? | nt | nt
Cc1cc2c(cc1S(=O)(=O)N1CCN(c3ccc(Cl)cc3)CC1)OCCN2C | -18.8% | -0.1% | 0.891µM* | -22.5% | 6.6% | i
Cc1cccc(-n2c(O)c(/C=N/NC(=O)c3ccccc3Cl)c3ccccc3c2=O)n1 | -7.3% | 2.3% | 14.1µM* | -0.9% | ? | i
Cc1ccc(NC(=O)/C=C/c2ccc3c(c2)OCO3)nc1 | 108.5% | 7.2% | ? | ? | 7.7% | i
CC1CC1C(=O)N(C)CC(=O)Nc1ccc(Cl)c(C(F)(F)F)c1 (stereo not drawn) | -4.0% | 0.5% | ? | ? | nt | i
CCN(CC)C(=O)C1=C(C)N(CCC2=CCCCC2)C(=O)C(CC(=O)NC(c2ccccc2)c2ccccc2)C1 (stereo not drawn) | nt | -18.2% | nt | nt | nt | nt
CC(=O)c1cccc(NC(=O)CSc2nc3ccccc3c(=O)n2CCCN2CCOCC2)c1 | nt | -1.7% | 0.4% | nt | nt | nt
CCOC(=O)c1cc2c(C)n(-c3ccc(C)cc3)c(C)c2ccc1=O | ? | -5.4% | -18.8% | 0.0% | -83.5% | nt
COc1cc(C(O)c2nc(-c3ccc(F)cc3OC)cs2)ccc1F (stereo not drawn) | nt | 27.5% | nt | nt | nt | nt
O=c1c2ccccc2ncn1CCCSc1ccccc1 | 22.2% | -10.0% | ? | ? | -43.7% | i
SMILES | Pf growth 48h | RE007 growth inh | SARS PLpro yeast-1 | Pf growth 96h | NS1 function inh | SARS PLpro yeast-2
O=C1NN(c2ccccc2)C(=O)C1=Cc1ccccc1O | nt | 135.1% | nt | nt | nt | nt
N#Cc1c(N)[nH]c(C(=O)c2ccccc2)c1-c1ccc(Cl)cc1 | nt | 5.7% | nt | nt | nt | nt
O=c1[nH]c(C2C3CC4CC(C3)CC2C4)nc2ccccc12 (stereo not drawn) | -5.7% | -16.2% | 2.82µM* | ? | 0.4% | i
CCN(CC)S(=O)(=O)c1ccc(OC)c(NC(=O)c2ccc([N+](=O)[O-])cc2)c1 | -4.3% | 2.5% | 1.6% | -2.3% | nt | nt
CCCCC1(CO)C(=O)N(c2ccccc2)N(c2ccccc2)C1=O | 2.0% | 3.0% | -0.4% | 0.0% | 4.1% | nt
C=CCNC(=O)C1CC2Cn3c(nc4cc(Cl)c(Cl)cc43)C2N1C (stereo not drawn) | -27.1% | 6.1% | ? | 43.1% | nt | i
COc1cc(C(=O)CSc2nnc(-c3ccc(O)cc3)n2CC2CCCO2)ccc1NC(C)=O (stereo not drawn) | 10.8% | -18.8% | 6.9% | nt | -2.3% | nt
Cc1cccc(Oc2ccccc2NS(=O)(=O)c2ccc(CCC(=O)O)cc2)c1 | -12.9% | 9.9% | 2.24µM* | -2.1% | nt | i
O=C(O)c1cccc(Cn2c(Cl)c(/C=N/NC(=O)c3ccccc3O)sc2=O)c1 | 42.9% | 2.6% | -0.7% | -3.5% | 0.7% | nt
CCOC(=O)C1=C(c2ccccc2)Nc2ncnn2C1c1ccc(C(=O)O)cc1 (stereo not drawn) | 41.9% | 16.7% | 1.9% | 32.8% | 7.8% | nt
O=C(COC(=O)/C=C/c1ccc(OC(F)F)cc1)NC1CCCCCC1 | nt | 0.4% | 17.8% | nt | nt | nt
c1ccc(N2CCN(CCc3nnc4n3CCCCC4)CC2)cc1 | -9.1% | 3.4% | ? | nt | -12.3% | i
C=CCN1C(=O)/C(=C2/Sc3ccc(OC)cc3N2C)SC1=Nc1cccc(O)c1 | -0.5% | 1.6% | 0.4% | -23.1% | 3.7% | nt
O=C(CNC(=O)c1cccc(Br)c1)N/N=C/c1cc(Br)cc(Br)c1O | 4.4% | -4.3% | 3.55µM* | -9.8% | nt | +
O=c1cccc2n1CC1CC2CN(Cc2ccc3c(c2)OCO3)C1 (stereo not drawn) | nt | 10.6% | ? | -17.7% | -1.5% | ?
Nc1c(-c2ccccc2)nc(Cl)nc1-c1ccccc1 | 50.5% | 13.1% | 3.1% | -51.4% | 3.8% | nt
Cn1cc(/C=N/n2cnc3scc(-c4ccccc4)c3c2=O)c2ccccc21 | -11.3% | -13.0% | ? | 3.29µM* | 12.6% | +
Cc1cscn1 | 28.4% | 4.5% | ? | 31.1% | nt | i
COc1ccccc1OCCn1cc(/C=C(\C#N)C(=O)NCc2ccco2)c2ccccc21 | ? | nt | 14.5% | -18.7% | 13.8% | nt
CCCCOCCCNC(=O)C[C@@H]1C[C@@]2(C(=O)OC)CC(C)(C)CC=C2N(CCc2ccc(OC)c(OC)c2)C1=O | nt | -8.8% | nt | nt | nt | nt
Cc1ccc(CN(C(=O)c2csnn2)C(C(=O)NC2CCCC2)c2ccccn2)cc1 (stereo not drawn) | ? | -18.8% | 1.9% | 4.3% | -0.7% | nt
COc1ccc(N(CN2C(=O)c3ccccc3C2=O)C(=O)COc2ccc(Cl)cc2Cl)cc1 | 7.2% | -6.4% | 12.6µM* | 15.0% | -13.7% | i
Cc1ccc(CNC(=O)c2ccc3c(c2)S(=O)(=O)c2ccccc2C3=O)o1 | nt | -2.1% | nt | nt | nt | nt
